Results taken from PubChem BioAssay (NCI).
“And” between values parts separate entries of the source, which are not always exact repeats. Equal entries are not always repeated. About 79,000 compounds went through this panel and 15% of them were active in at least one assay; those are over-represented in the sample as a whole. Some structures have more than one record in an assay (separate samples or runs), and their calls can disagree. The source made the active and inactive calls. Cut-off read from the data, not from the text of the source: active = growth inhibition above about 70%; inactive = the rest.

Key:
[1] = NCI Yeast Anticancer Drug Screen. Data for the wt1 strain (AID 149);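 note: 0% = growth of vehicle-treated wt1 cultures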; details: S. cerevisiae wt1 strain (SPY 50644) growth inhibition, stronger effect = higher value
Summary of the method: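 Vehicle-normalised growth inhibition; strain wt1; compound exposure.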

[2] = NCI Yeast Anticancer Drug Screen. Data for the rad50EPP+ strain (AID 151);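 note: 0% = growth of vehicle-treated control cultures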; details: S. cerevisiae rad50 mutant strain, stronger effect = higher value
Summary of the method: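 In this screen, rad50EPP+ yeast were exposed to compounds. Growth inhibition was scored against vehicle-treated controls.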

[3] = NCI Yeast Anticancer Drug Screen. Data for the mgt1 strain (AID 153); details: S. cerevisiae mgt1 mutant growth inhibition, stronger effect = higher value
Summary of the method: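 mgt1 strain exposed; growth vs vehicle control recorded as inhibition.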

[4] = NCI Yeast Anticancer Drug Screen. Data for the rad50 strain (AID 155);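 note: 0% = growth of vehicle-only cultures of the same strain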; details: S. cerevisiae rad50 strain growth inhibition, stronger effect = higher value
Summary of the method: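 A DNA repair-deficient yeast mutant serves as the test organism; compound-induced growth inhibition is calculated against vehicle-treated cells.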

[5] = NCI Yeast Anticancer Drug Screen. Data for the mec2-1 strain (AID 157); details: S. cerevisiae mec2-1 strain, stronger effect = higher value
Summary of the method: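 Vehicle-treated cultures served as reference for growth inhibition of compound-exposed mec2-1 yeast.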

[6] = NCI Yeast Anticancer Drug Screen. Data for the rad14 strain (AID 159);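 note: 0% = growth of vehicle-treated control cultures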; details: S. cerevisiae rad14 strain growth inhibition, stronger effect = higher value
Summary of the method: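 Vehicle-treated cultures served as the baseline for growth inhibition of a DNA repair-mutant yeast strain exposed to each compound.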

[7] = NCI Yeast Anticancer Drug Screen. Data for the sgs1 mgt1 strain (AID 161);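 note: 0% = growth of cultures given vehicle only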; details: S. cerevisiae sgs1 mgt1 strain, stronger effect = higher value
Summary of the method: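 Genetically altered yeast, compound exposure, growth inhibition relative to vehicle.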

[8] = NCI Yeast Anticancer Drug Screen. Data for the cln2 rad14 strain (AID 165);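 note: 0% = growth equal to vehicle treated cultures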; details: S. cerevisiae cln2 rad14 strain, stronger effect = higher value
Summary of the method: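 Each compound was tested on cln2 rad14 yeast. Inhibition of growth was calculated against vehicle-exposed controls.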

[9] = NCI Yeast Anticancer Drug Screen. Data for the bub3 strain (AID 167); details: S. cerevisiae bub3 mutant strain, stronger effect = higher value
Summary of the method: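 Inhibition values come from growth of compound-treated mutant yeast normalised to vehicle-treated controls.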

[10] = NCI Yeast Anticancer Drug Screen. Data for the wt2 strain (AID 169);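 note: 0% = growth of vehicle-treated yeast cultures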; details: S. cerevisiae wt2 strain growth inhibition, stronger effect = higher value
Summary of the method: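 Inhibition of yeast growth was determined after compound treatment, normalised to controls receiving only vehicle.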

[11] = NCI Yeast Anticancer Drug Screen. Data for the sgs1 strain (AID 173);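 note: 0% = growth of vehicle-only control cultures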; details: S. cerevisiae sgs1 mutant, stronger effect = higher value
Summary of the method: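 Screen format: yeast with repair or checkpoint alterations, compound exposure, growth read relative to vehicle.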

[12] = NCI Yeast Anticancer Drug Screen. Data for the mlh1 rad18 strain (AID 175); details: S. cerevisiae mlh1 rad18 strain growth inhibition, stronger effect = higher value
Summary of the method: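 Vehicle-treated cultures served as the reference for growth inhibition in a yeast strain carrying DNA damage repair alterations exposed to each compound.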

[13] = NCI Yeast Anticancer Drug Screen. Data for the rad18 strain (AID 177); details: S. cerevisiae rad18 mutant growth inhibition, stronger effect = higher value
Summary of the method: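 Test articles were incubated with altered yeast defective in DNA damage repair. Results are given as inhibition of growth versus vehicle.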

[14] = NCI Yeast Anticancer Drug Screen. Data for the CLN2oe strain (AID 163);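 note: 0% = growth of vehicle-only control cultures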; details: S. cerevisiae CLN2oe strain, stronger effect = higher value
Summary of the method: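 Inhibition relative to vehicle-treated yeast is reported. Cells: strain with genetic alteration in cell-cycle control, grown with compound.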

[15] = NCI Yeast Anticancer Drug Screen. Data for the mlh1 strain (AID 171);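 note: 0% = growth of vehicle-treated control cultures of the same strain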; details: S. cerevisiae mlh1 strain growth inhibition, stronger effect = higher value
Summary of the method: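 Vehicle-normalised growth inhibition of a repair- or checkpoint-altered yeast strain following compound treatment.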

[16] = at 5.0 µM (retest, dose inferred, filed as 0.5)
[17] = at 50.0 µM (retest, dose inferred, filed as 5.0)

Measured: growth inhibition

O=[N+]([O-])c1ccc2nnnn2c1
inactive: [1]; at 1.2 µM 1% | [1]; at 3.7 µM 2% | [1]; at 11.0 µM 7% | [1]; at 33.0 µM 11% | [1]; at 100.0 µM 19% | [2]; at 1.2 µM -2% | [2]; at 3.7 µM -1% | [2]; at 11.0 µM 15% | [2]; at 33.0 µM 50% | [3]; at 1.2 µM 0% | [3]; at 3.7 µM 2% | [3]; at 11.0 µM 4% | [3]; at 33.0 µM 23% | [3]; at 100.0 µM 18% | [4]; at 1.2 µM -3% | [4]; at 3.7 µM -1% | [4]; [16] 10% | [4]; at 11.0 µM 3% | [4]; at 33.0 µM 10% | [4]; at 100.0 µM 21% | [5]; at 1.2 µM -1% | [5]; at 3.7 µM 2% | [5]; [16] 3% | [5]; at 11.0 µM 4% | [5]; at 33.0 µM 12% | [5]; [17] 23% | [5]; at 50.0 µM 43.9% | [5]; at 100.0 µM 43% | [6]; at 1.2 µM -1% | [6]; at 3.7 µM 0% | [6]; at 11.0 µM 5% | [6]; at 33.0 µM 10% | [6]; at 100.0 µM 30% | [7]; [16] 29% | [7]; at 50.0 µM 60.8% | [8]; [16] 2% | [8]; [17] 28% | [8]; at 50.0 µM 29.9% | [9]; at 1.2 µM -3% | [9]; at 3.7 µM -1% | [9]; [16] 21% | [9]; at 11.0 µM 1% | [9]; at 33.0 µM 3% | [9]; at 50.0 µM 34% | [9]; at 100.0 µM 21% | [10]; at 1.2 µM 0% | [10]; at 3.7 µM 1% | [10]; at 11.0 µM 7% | [10]; at 33.0 µM 14% | [10]; at 100.0 µM 25% | [11]; at 1.2 µM 1% | [11]; at 3.7 µM 7% | [11]; at 11.0 µM 15% | [11]; at 33.0 µM 30% | [12]; at 50.0 µM 61.8% | [13]; at 1.2 µM 1% | [13]; at 3.7 µM 2% | [13]; at 11.0 µM -2% | [13]; at 33.0 µM 25% | [13]; at 100.0 µM 55%
active: [2]; at 100.0 µM 79% | [4]; [17] 71% | [4]; at 50.0 µM 75.8% | [7]; [17] 86% | [9]; [17] 78% | [11]; at 100.0 µM 72% | [12]; [16] 78% | [12]; [17] 93%

CCCCCCCCCCCCCCCCCN
3.15% (inactive) and 90.2% (active): [4]; at 50.0 µM
47.4% (inactive) and 92.5% (active): [7]; at 50.0 µM
inactive: [1]; at 1.2 µM -23% | [1]; at 3.7 µM -25% | [1]; at 11.0 µM -5% | [2]; at 1.2 µM -14% | [2]; at 3.7 µM 11% | [3]; at 1.2 µM -29% | [3]; at 3.7 µM -24% | [4]; at 1.2 µM -27% | [4]; at 3.7 µM -17% | [4]; [16] 26% | [5]; at 1.2 µM -37% | [5]; at 3.7 µM -28% | [5]; [16] 51% | [6]; at 1.2 µM -31% | [6]; at 3.7 µM -24% | [6]; at 11.0 µM 14% | [7]; [16] 7% | [7]; [17] 50% | [14]; at 1.2 µM -22% | [14]; at 3.7 µM 11% | [9]; at 1.2 µM -10% | [9]; at 3.7 µM -4% | [9]; [16] 54% | [10]; at 1.2 µM -15% | [10]; at 3.7 µM -12% | [10]; at 11.0 µM 49% | [15]; at 1.2 µM -31% | [15]; at 3.7 µM 0% | [11]; at 1.2 µM -46% | [11]; at 3.7 µM -3% | [11]; at 11.0 µM 58% | [12]; [16] 41% | [13]; at 1.2 µM -38% | [13]; at 3.7 µM -18% | [13]; at 11.0 µM 61% | [13]; at 33.0 µM 15%
-6.55% (inactive) and 92% (active): [5]; at 50.0 µM
active: [1]; at 33.0 µM 90% | [1]; at 100.0 µM 94% | [2]; at 11.0 µM 82% | [2]; at 33.0 µM 97% | [2]; at 100.0 µM 96% | [3]; at 11.0 µM 86% | [3]; at 33.0 µM 97% | [3]; at 100.0 µM 96% | [4]; at 11.0 µM 85% | [4]; at 33.0 µM 97% | [4]; [17] 96% | [4]; at 100.0 µM 94% | [5]; at 11.0 µM 91% | [5]; at 33.0 µM 98% | [5]; [17] 97% | [5]; at 100.0 µM 93% | [6]; at 33.0 µM 95% | [6]; at 100.0 µM 94% | [14]; at 11.0 µM 94% | [14]; at 33.0 µM 98% | [14]; at 100.0 µM 95% | [9]; at 11.0 µM 90% | [9]; at 33.0 µM 98% | [9]; [17] 97% | [9]; at 100.0 µM 95% | [10]; at 33.0 µM 90% | [10]; at 100.0 µM 96% | [15]; at 11.0 µM 90% | [15]; at 33.0 µM 97% | [15]; at 100.0 µM 94% | [11]; at 33.0 µM 97% | [11]; at 100.0 µM 96% | [12]; [17] 96% | [13]; at 100.0 µM 93%
32.8% (inactive) and 90.2% (active): [9]; at 50.0 µM
23.5% (inactive) and 89.9% (active): [12]; at 50.0 µM

Cc1ccc2oc(-c3cccc(N)c3)nc2c1
inactive: [1]; at 1.2 µM 0% | [1]; at 3.7 µM -4% | [1]; at 11.0 µM 2% | [1]; at 33.0 µM 0% | [1]; at 100.0 µM 5% | [2]; at 1.2 µM 1% | [2]; at 3.7 µM 2% | [2]; at 11.0 µM 10% | [2]; at 33.0 µM 23% | [2]; at 100.0 µM 36% | [3]; at 1.2 µM -6% | [3]; at 3.7 µM -13% | [3]; at 11.0 µM -4% | [3]; at 33.0 µM 6% | [3]; at 100.0 µM 24% | [4]; at 1.2 µM -3% | [4]; at 3.7 µM 4% | [4]; [16] -7% | [4]; at 11.0 µM 1% | [4]; at 33.0 µM 12% | [4]; [17] 10% | [4]; at 50.0 µM 17.4% | [4]; at 100.0 µM 29% | [5]; at 1.2 µM -2% | [5]; at 3.7 µM -3% | [5]; [16] -10% | [5]; at 11.0 µM 3% | [5]; at 33.0 µM 3% | [5]; [17] 13% | [5]; at 50.0 µM 3.95% | [5]; at 100.0 µM 8% | [6]; at 1.2 µM 1% | [6]; at 3.7 µM 3% | [6]; at 11.0 µM 9% | [6]; at 33.0 µM 18% | [6]; at 100.0 µM 27% | [7]; [16] 10% | [7]; [17] 48% | [7]; at 50.0 µM -18.8% | [14]; at 1.2 µM -5% | [14]; at 3.7 µM -6% | [14]; at 11.0 µM -4% | [14]; at 33.0 µM 6% | [14]; at 100.0 µM 15% | [8]; [16] -42% | [8]; [17] -2% | [8]; at 50.0 µM 27.5% | [9]; at 1.2 µM -6% | [9]; at 3.7 µM -3% | [9]; [16] 9% | [9]; at 11.0 µM 9% | [9]; at 33.0 µM 23% | [9]; [17] 36% | [9]; at 50.0 µM 23.4% | [9]; at 100.0 µM 35% | [10]; at 1.2 µM -3% | [10]; at 3.7 µM -2% | [10]; at 11.0 µM -2% | [10]; at 33.0 µM 1% | [10]; at 100.0 µM 11% | [15]; at 1.2 µM -4% | [15]; at 3.7 µM 6% | [15]; at 11.0 µM -2% | [15]; at 33.0 µM 2% | [15]; at 100.0 µM 21% | [11]; at 1.2 µM -1% | [11]; at 3.7 µM 0% | [11]; at 11.0 µM 2% | [11]; at 33.0 µM 5% | [11]; at 100.0 µM 10% | [13]; at 1.2 µM -2% | [13]; at 3.7 µM -4% | [13]; at 11.0 µM 3% | [13]; at 33.0 µM 17% | [13]; at 100.0 µM 53%
